# Source: PubChem BioAssay (Broad Institute)
# aSyn 5UTR act: Activators via SNCA 5'UTR binding, MLPCN. alpha-synuclein 5'UTR reporter, activators screen. activity score, % (tested at 7.5 µM), hits read low. 300,000 tested, 7.1% active; in the data active = activity score below about -60%
# Hits are given with their value; n = inactive. These entries were drawn from the full list.
SMILES,aSyn 5UTR act
CCN1C(=O)/C(=C/N2CCc3ccccc3C2)SC1=S,-108
COc1cccc(CNC(=O)CCS(=O)(=O)c2ccc3c(c2)NC(=O)CO3)c1,n
CCN(CC(=O)c1c(N)n(C)c(=O)n(C)c1=O)c1cccc2ccccc12,-72
COc1cc(/C=C(\C#N)C(=O)N2CCOCC2)ccc1OCc1ccccc1,-120.4
CNS(=O)(=O)c1ccc(NC(=O)c2cc(-c3ccncc3)nc3ccc(Cl)cc23)cc1,-98
CC(=O)Nc1cc(NC(C)=O)c(N=Nc2ccccc2)cc1C,-89
O=C(c1ccc2c3n(nc2c1)-c1ccc(Cl)cc1CO3)N1CCCCC1,-138
Nc1nn2cc(-c3ccccc3)nc2c2ccccc12,-112
O=C(Nc1ccccc1)C1=C[C@@H](c2ccccc2)C[C@@H](OCc2ccc(CO)cc2)O1,-94
O=C(N/N=C/C=C\c1ccco1)c1ccccn1,-144.9
Cc1ccccc1C(=O)NCCCc1ccccc1,-84
c1ccc(CSc2nnc(Cc3ccccc3)o2)cc1,-71
O=c1oc(-c2ccccc2)cc(Cl)c1Cl,-197.6
Clc1ccc(-n2ncc3c(N4CCCC4)ncnc32)cc1,n
Cc1ccc(NC(=O)Nc2ccc3c(c2)OCO3)nc1,-193
CC(C)CNC(=O)c1cc(-c2ccc3c(c2)OCO3)on1,-100
CCCCOC(=O)c1cc(-c2ccc(/C=N/n3cnnc3)o2)ccc1Cl,-74.2
O=C(O)c1ccc(-c2noc(-c3cccc(F)c3)n2)cc1,-96.0
COCCNC(=O)c1cc2c(s1)-c1ccc(Cl)cc1SC2,-103.9
CCn1cnc2cc(NC(=O)c3ccc(C)cc3)ccc21,-105.5
O=C(Cc1nc2ccccc2s1)c1ccc(O)cc1O,-147
COc1ccccc1NC(=O)c1sc(Cl)nc1C,-69
CCOC(=O)c1ccc(NC(=O)C23CCC(C)(C(=O)O2)C3(C)C)cc1 (configuration not stated),-106
CN1CCN(C(=O)c2ccc(-c3cccs3)s2)CC1,-98
O=C1C(C=Nc2ccccc2O)=C(O)c2ccccc21,-185.8
SMILES,aSyn 5UTR act
COc1ccc(Oc2ccc(/C=C/C(=O)c3ccc(O)cc3)cc2[N+](=O)[O-])cc1,-97.1
Cc1cccc(-n2ncc3c(N(CCO)CCO)ncnc32)c1,-105.7
Cc1oc(C(C)(C)C)cc1C(=O)Nc1cccc(C(=O)O)c1,-114
CCCCOc1ccc(CSc2nncn2N)cc1,-85.5
CSc1ccccc1NC(=O)c1cc(C(C)C)on1,-143
N#C/C(=C1/CCCCCN1)c1nc2ccccc2[nH]1,-127.2
N#Cc1c(N)nc2c(c1N)CC(=O)N2c1ccc(Cl)cc1,-132
CCn1c(C)nc2cc(C(=O)NNC(=S)Nc3ccc(F)cc3)ccc21,-126
CC1CCc2c(sc(/N=C/c3ccco3)c2C(N)=O)C1 (configuration not stated),-125.2
Cc1nc2cc(NC(=O)c3ccc(S(=O)(=O)N(C)c4ccccc4)cc3)ccc2o1,-132
CC1(C)CC(=O)c2sc(NC(=O)C(C)(C)C)nc2C1,-184
COc1cc2c(c(OC)c1OC)-c1ccc(OC)c(=O)cc1[C@@H](N(C)CC#CCO)CC2,n
O=C(NC(=S)Nc1cccnc1)c1cc2ccccc2o1,-66
CC(=O)c1ccc(NC(=O)CN(c2c(C)cccc2C)S(C)(=O)=O)cc1,-131.3
Nc1ncn([C@H]2C[C@H](O)[C@@H](CO)O2)c(=O)n1,-925
COc1cc2c(cc1NC(=O)COC(=O)[C@@H](NC(=O)c1ccccc1F)C(C)C)oc1ccccc12,-85.0
Cc1cc(C)c2nc(NCCCNC(=S)NCCCN(C)C)c(C#N)cc2c1,n
Cn1c(/C(C#N)=C(\O)c2ccc(Cl)s2)nc2ccccc21,-80.4
COc1ccccc1-c1c(C(F)(F)F)oc2cc(OS(C)(=O)=O)ccc2c1=O,-101.1
C#CCOCCOCCOCCNc1nc(N2CCN(C(=O)CCCCCCCCCCNC(=O)[C@H](CCCCN)n3cc(C[C@@H](C)CC)nn3)CC2)nc(N2CCN(C(=O)CCCCCCCCCCNC(=O)[C@H](CCCCN)n3cc(C[C@@H](C)CC)nn3)CC2)n1,n
Cc1nnc(NC(=O)c2ccc3ccccc3c2)s1,-145.2
O=C(Nc1ccc(NC(=O)c2cccs2)cn1)c1ccccc1,-134
Clc1ccc2nc(N3CCCCC3)sc2c1,-148
COc1ccc2nc(SCC(=O)/C(C#N)=C(\C)N)[nH]c2c1,-76.0
CC(=O)N(C)c1ccc(NC(=O)/C=C/c2ccccc2Cl)cc1,-85.5
SMILES,aSyn 5UTR act
COc1cc(CO)ccc1OCC(=O)Nc1ccc(Br)cc1,-86
COc1ccc(C(=O)NCCCc2ccccc2)cc1,-149
Clc1ccccc1CSc1nc2ccncc2[nH]1,-78.9
CCOc1ccc(NC(=O)c2oc3ccccc3c2NC(=O)CC)cc1,-123
Clc1ccccc1-c1ncc2ccccn12,-98
O=C(Cc1ccccc1)N/N=C/c1ccccc1OCc1ccc(Cl)cc1,-95
CCNC(=O)c1ccc(CSc2nc3ccccc3s2)cc1,-65
O=C(NCCCc1ccccc1)c1cccs1,-88
CC(/C=N/NC(=O)c1cccc(F)c1)=C\c1ccccc1,-254
CS(=O)(=O)N(CC(=O)Nc1ccccc1C(=O)NCCc1ccccc1)c1ccc2c(c1)OCCO2,-153.5
COc1ccc(N=Nc2c(N)n[nH]c2N)cc1,-84.6
COc1ccc(OC)c(N/C=C/C(=O)c2ccccc2)c1,n
